Screens deposited in PubChem BioAssay by National Center for Advancing Translational Sciences (NCATS).
HEK293 cAMP cs – qHTS Assay for Agonists of the Thyroid Stimulating Hormone Receptor: Activators of Intracellular cAMP Concentrations in Parental HEK 293 | parental HEK293 CNG cAMP sensor, membrane potential fluorescence | Potency, µM (series often up to 57.1 µM), without a hit: at the highest dose activation, hits mostly activators | 73,000 tested, 2.5% active; also: % of control where 0% means no effect; nearly all actives have a fitted effect of over 55% in size
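Parental HEK 293 cells stably expressing a cAMP-gated CNG channel were loaded with membrane potential dye containing 100 uM RO 20-1724 for 60 min. Compound added for 30 min; depolarization read as fluorescence intensity at 590 nm.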
ALOX15 inhib – qHTS Assay for Inhibitors of 15-hLO (15-human lipoxygenase); Polyunsaturated fatty acid lipoxygenase ALOX15 (Homo sapiens), P16050; purified 15hLO-1, xylenol orange hydroperoxide absorbance; Potency, µM (series often up to 57.1 µM), for the others: at the top dose activity change, negative = inhibition, usual class: inhibitors; 74,000 tested, 1.4% active; AID 887, 2007; also: % is scaled to controls: 0 for no effect and ±100 for the full control effect; nearly all actives have a fitted effect of over 55% in size
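Purified human 15hLO-1 (40 nM) in 25 mM Hepes pH 7.5, 0.01% Triton X-100, preincubated 15 min RT with compound, then 50 uM arachidonic acid for 6 min. Hydroperoxide read by ferrous/xylenol orange, 30 min; 573/405 nm absorbance ratio gave progress.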
Caspase-1 inhib – qHTS Assay for Allosteric/Competitive Inhibitors of Caspase-1; Potency, µM (titrated, usually from 57.5 µM), without a hit: at the highest dose activity change, negative = inhibition, most hits filed as inhibitors; 75,000 tested, 0.03% active; AID 900, 2007; Caspase-1 enzyme, Ac-WEHD-AFC fluorogenic rate; P29466;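 also: plate controls were vehicle for no effect and no substrate for full effect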
Target sequence (P29466 120-297 limits assumed): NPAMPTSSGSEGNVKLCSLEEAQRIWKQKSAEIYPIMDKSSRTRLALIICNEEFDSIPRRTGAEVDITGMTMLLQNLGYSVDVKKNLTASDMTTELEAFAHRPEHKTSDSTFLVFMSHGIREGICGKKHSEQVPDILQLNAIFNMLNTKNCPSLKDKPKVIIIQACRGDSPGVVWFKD
Target sequence (P29466 317-404 limits assumed): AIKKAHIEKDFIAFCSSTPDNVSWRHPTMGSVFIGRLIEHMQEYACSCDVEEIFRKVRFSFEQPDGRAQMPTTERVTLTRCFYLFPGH
15-hLO-2 inh – qHTS Assay for Inhibitors of 15-hLO-2 (15-human lipoxygenase 2) | 110,000 tested, 0.56% active | purified 15hLO-2, xylenol orange hydroperoxide absorbance | AID 881, 2007 | Polyunsaturated fatty acid lipoxygenase ALOX15B (Homo sapiens), O15296 | Potency, µM (doses to about 57.1 µM), without a hit: top-dose activity change, negative = inhibition, most hits filed as inhibitors; also: % is scaled to controls: 0 for no effect and ±100 for the full control effect; nearly all actives have a fitted effect of over 60% in size
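Purified human 15hLO-2 (50 nM) preincubated 15 min with compound, then 45 uM arachidonic acid for 90 min at RT in 25 mM Hepes pH 7.5, 0.01% Triton X-100. Hydroperoxide detected by Fe-xylenol orange; 573/405 nm absorbance ratio.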
TSHR agonist – qHTS Assay for Agonists of the Thyroid Stimulating Hormone Receptor | Thyrotropin receptor (Homo sapiens), P16473 | HEK293-CNG-TSHR cells (CNG channel as cAMP sensor), membrane potential dye, cAMP | Potency, µM (highest dose often 57.1 µM), for inactives: at the highest dose activation, most hits filed as activators | 73,000 tested, 0.48% active; active = well fitted activation curve with a large enough effect in the main read-out, with a control signal flat, not every such curve was filed as active; inconclusive = small, poorly fitted or top-dose-only effect, or a change in a side signal; inactive = no such curve, though single readings can be large or run the other way; % of control where 0% means no effect;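 also: the control signal comes from parental cells without the receptor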
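HEK 293 cells stably expressing TSHR and a modified CNG channel, with CNG-only parental cells as counterscreen, were preloaded 60 min at room temperature with membrane potential dye containing 100 uM RO 20-1724. Compound exposure was 30 min, and depolarization was read as fluorescence at 590 nm.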
Caspase-7 inhib – qHTS Assay for Allosteric/Competitive Inhibitors of Caspase-7; P55210; recombinant caspase-7, Ac-DEVD-AFC fluorescence rate; Potency, µM (doses to about 57.5 µM), without a hit: at the top dose activity change, negative = inhibition, usual class: inhibitors; 75,000 tested, 0.02% active; active = well fitted inhibition curve with a large enough effect in the main read-out, with a control signal flat, not every such curve was filed as active; inconclusive = small, poorly fitted or top-dose-only effect, or a change in a side signal; also: % of control where 0% means no effect
Target sequence (P55210 24-198 limits assumed): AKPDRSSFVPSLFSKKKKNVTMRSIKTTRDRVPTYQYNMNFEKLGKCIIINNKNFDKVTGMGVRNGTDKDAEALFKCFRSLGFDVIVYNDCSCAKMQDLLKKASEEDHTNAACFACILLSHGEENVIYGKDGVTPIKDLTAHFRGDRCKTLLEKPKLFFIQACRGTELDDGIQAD
Target sequence (P55210 207-303 limits assumed): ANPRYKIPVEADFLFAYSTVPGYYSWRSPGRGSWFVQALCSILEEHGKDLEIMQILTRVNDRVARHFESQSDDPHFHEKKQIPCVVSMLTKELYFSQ
* marks the source's active call; other numbers are inactive results; u = inconclusive; x = not tested or not shown; [ ] = dose if it differs, or a comment. Sampled rows, rich in hits. Any-hit rate of the full collection: about 3%. Unless noted, calls follow the shape of the dose curve; as a rule, active = well fitted curve in the direction sought with a large enough effect; inconclusive = small, poorly fitted or top-dose-only effect, or another doubt; inactive = no such curve, though single readings can be large; an effect the other way counts as inactive or inconclusive. Potency is read from the fitted curve at half-maximal effect.

SMILES | HEK293 cAMP cs | ALOX15 inhib | Caspase-1 inhib | 15-hLO-2 inh | TSHR agonist | Caspase-7 inhib
Cc1noc(C)c1C(=O)N1CCC2(CCCN(c3ccncc3)C2)CC1 | 7% | -5% | 0% | 1% | -3% | -1%
NC(=O)C1=CN([C@@H]2O[C@@H](COP(=O)(O)OP(=O)(O)OC[C@@H]3O[C@H](n4cnc5c(N)ncnc54)[C@@H](OP(=O)(O)O)[C@@H]3O)[C@H](O)[C@@H]2O)C=CC1 | u | -17% | 2% | 15% | u | 0%
COc1ccc(-c2noc(-c3ccccc3C(=O)NCc3ccco3)n2)cc1OC | 27% | 0% | 0% | 0% | 43% | 3%
COC(=O)[C@@]1(Cc2ccccc2)[C@H]2c3cc(C(=O)N(C)C)n(Cc4ccsc4Br)c3C[C@H]2CN1C(=O)c1ccccc1 | 3.2µM* | x | -4% | 3% | u | -17%
CCOc1c(OC)cccc1C1CC(=O)Nc2cc3c(cc21)OCCO3 (stereo not drawn) | 29% | -3% | -3% | -3% | 25µM* | -1%
Cc1cc(C)nc(NC(=NCCc2c[nH]c3ccccc23)NC(=O)c2ccco2)n1 | 21% | -11% | -3% | -8% | 5µM* | -1%
CC(C)c1ccc(-c2nnn(CCC(=O)O)n2)cc1 | 21% | 1.6µM* | 4% | -9% | -4% | -3%
COc1ccccc1CNc1ncnc2ccc(-c3ccccc3OC)cc12 | 20% | -13% | -14% | 52% | 13µM* | -12%
CCCC[C@@H]1C[C@H]1[C@@H](NP(=O)(c1ccccc1)c1ccccc1)c1ccccc1OC | u | 3% | -5% | 0% | u | -5%
O=c1c(-c2ccccc2)nc2cnc(N3CCOCC3)nc2n1Cc1cccs1 | 14% | u | x | -6% | 13% | u
Cc1cc(C)c2nc(N3CCN(C)CC3)c(C#N)cc2c1 | 13µM* | 6% | -12% | 36% | u | -7%
Cc1nc2cnc(N(C)C)nc2n(C)c1=O | u | 0% | x | 2% | u | u
Cc1cc(NC(=O)c2cc(-c3cccs3)nc3ccccc23)no1 | 16µM* | -13% | -11% | -10% | u | -15%
c1ccc(-c2nc3nc4ccccc4nc3n2Cc2ccco2)cc1 | 10µM* | -13% | -9% | -18% | u | -8%
Cc1cccc(NC(=S)N(CCN(C)C)C(C)c2ccccn2)c1 (stereo not drawn) | x | x | x | 9% | x | x
CCCCCCCCCCCCC[N+](C)(C)Cc1ccccc1 | x | 0% | -5% | -12% | x | -1%
CO[C@@H]1COC(=O)[C@H](C)NC(=O)C/C=C\[C@@H](C)[C@H](OC)COC(=O)[C@H](C)NC(=O)C/C=C\[C@H]1C | -2%[11.4 µM] | 1%[11.4 µM] | -1%[11.5 µM] | x | 3%[11.4 µM] | -3%[11.5 µM]
Nc1nc2c(cnn2CCc2ccccc2)c2nc(-c3ccco3)nn12 | 1% | 20µM* | 0% | -17% | 4% | -4%
O=C(O)CCc1ccc(-c2ccc(Cl)cc2)o1 | x | x | x | -15% | x | x
CCCOc1ccccc1Cn1c(=O)oc2ccc(C)cc21 | 13µM* | -18% | -1% | 6% | u | 6%
COc1ccc(N2CCC(CNS(=O)(=O)c3cccc(C(F)(F)F)c3)C2)cc1 (stereo not drawn) | 0% | 0.79µM* | -3% | 9%[2.29 µM] | -13% | -1%
CC(C)CO/N=C1/C[C@@H](O)[C@@H](O)[C@@H]2[C@@H]3C(=O)N(C4CCCCC4)C(=O)[C@H]3CC[C@@H]12 | -8%[11.4 µM] | 4%[11.4 µM] | u | x | -11%[11.4 µM] | -1%[11.5 µM]
Nc1nnc(CCCCc2cccs2)o1 | 0.5µM* | 4% | -2% | 8% | u | -2%
CCOc1ccc(C(=O)c2ccc(O)c(O)c2O)cc1 | x | u | 4% | u | x | -1%
C/C(=N\NC(=O)c1ccncc1)c1ccc2ccccc2c1O | -11%[11.4 µM] | 19%[11.4 µM] | -4%[11.5 µM] | 0%[11.4 µM] | 4%[11.4 µM] | -4%[11.5 µM]
SMILES | HEK293 cAMP cs | ALOX15 inhib | Caspase-1 inhib | 15-hLO-2 inh | TSHR agonist | Caspase-7 inhib
COc1cccc(Cn2c(=O)c(C)nc3cnc(N(C)C)nc32)c1 | u | 3% | x | -3% | u | u
COc1ccccc1CN1CC[C@@]2(CCCN(C(=O)c3cc(C(F)(F)F)cc(C(F)(F)F)c3)C2)C1 | u | 13% | -1% | 34% | u | -1%
C[C@@H](C(=O)Nc1ccc2ccccc2c1)[C@H]1C[C@]1(C)[C@H](NC(=O)c1cnccn1)c1ccccc1 | 16µM* | x | -4% | 7% | u | -4%
Cc1ccc(C(=O)Nc2ccccc2N2CCOCC2)c(C)c1 | 7% | -8% | -3% | x | 1% | -1%
Cc1nc2cnc(Oc3cccc(Cl)c3)nc2n(Cc2ccc(F)cc2)c1=O | 4µM* | -6% | -4% | -14% | u | -9%
CC(C)C(c1nnnn1C1CCCCC1)N1CCc2ccccc2C1 (stereo not drawn) | 5µM* | 9% | 0% | -2% | u | 1%
c1ccc(C(Cc2nc(-c3ccncc3)no2)c2ccccc2)cc1 | 16µM* | 10% | -2% | 24% | u | -1%
O=C1CC(c2ccco2)Cc2nc(Nc3nc(-c4ccccc4)c4ccccc4n3)ncc21 (stereo not drawn) | u | -4% | -2% | -2% | u | -10%
CC(C)C(=O)N(c1ccc2oc(=O)sc2c1)S(=O)(=O)c1ccccc1 | x | x | x | -4% | x | x
FC(F)(F)c1nc(SCc2ccc(Cl)cc2)n[nH]1 | 9%[11.4 µM] | 1%[11.4 µM] | -2%[11.5 µM] | -8%[11.4 µM] | 1%[11.4 µM] | 0%[11.5 µM]
CCCOn1nnnc1-c1ccccc1 | 0% | 1% | -2% | x | 2% | 0%
O=C1S/C(=C\c2ccc(N3CCOCC3)o2)C(=O)N1Cc1ccc(F)cc1 | x | x | x | 5µM* | x | x
C[C@@H](C(=O)NCC1CC1)[C@H]1C[C@]1(C)[C@H](NC(=O)OCc1ccccc1)c1ccccc1 | 10µM* | x | -2% | 11% | u | 1%
O=C(N/N=C/c1cc([N+](=O)[O-])ccc1N1CCNCC1)c1ccc([N+](=O)[O-])cc1 | x | x | x | -3% | x | x
CCOC(=O)c1c(C)c(C(=O)Nc2cc(F)ccc2F)c(C)n1C | 7.9µM* | 0% | 2% | x | u | -1%
CC1(O)C(=O)C=C2C=C3CCCN3C=C2C1=O (stereo not drawn) | 0%[11.4 µM] | -23%[11.4 µM] | -2%[11.5 µM] | x | 0%[11.4 µM] | -4%[11.5 µM]
CC(=O)N1CCN(c2ccc(NCc3ccc(C)s3)cc2)CC1 | -5% | 10µM* | -2% | 13µM* | -17% | -2%
Cc1ccc(CNC(=O)[C@H](C)[C@H]2C[C@]2(C)[C@H](NC(=O)OCc2ccccc2)c2ccccc2)c(F)c1F | u | x | -5% | 5% | u | -3%
COC(=O)CSC1=C(C#N)C(c2ccc3c(c2)OCO3)C2=C(CCCC2=O)N1 (stereo not drawn) | x | x | x | 4% | x | x
CCOCCOC(=O)c1cccc(NC(=O)OCC)c1 | 2% | -3% | 0% | 5% | 3% | 1%
CCCOc1ccc(C(=O)C(c2ccccc2)N2CCOCC2)cc1 (stereo not drawn) | 25µM* | -1% | -1% | -1% | u | 1%
